40 compounds from PubChem BioAssay (NCI) can be followed below.

The panel holds about 83,000 compounds, 20% with a hit somewhere; the sample as a whole holds those more often.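 Note: values are percent growth. 100 is the growth of untreated cells, values between 100 and 0 indicate rising inhibition; between -100 and 0 indicates cell death.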 Calls of active or inactive are those of the source.

In this experiment the test system is SK-MEL-2 melanoma. The experiment can be described thus: NCI-60 one-dose screen, 48 h (100 = growth as untreated, 0 = no growth, -100 = all killed). To be noted: 10 µM unless noted. How it is done: Growth inhibition of the SK-MEL-2 human tumor cell line is measured as a screen for anti-cancer activity. Cells are grown in 96 well plates and exposed to the test compound for 48 hours. Compounds are tested at a single concentration, which is 10^-5 M for most compounds. The reported endpoint is percent growth (GI% or GIPRCNT), where numbers from 0 - 100% represent growth inhibition, and numbers from -100% - 0 represent cell death. For example, a value of 40 represents 60% growth inhibition. A value of 0 means no net growth occurred over the course of the experiment. A value of -40 indicates 40% of cells at the beginning of the experiment died by the end of the experiment. A value of -100 means all cells are dead at the end of the experiment.
NCI-60 Human Tumor Cell Lines Screen was performed using the standard one-dose NCI protocol, which is described in more detail at https://dtp.cancer.gov/discovery_development/nci-60/default.htm.
Compounds with GIPRCNT values below 10 were considered active. Activity score was based on GIPRCNT using the following formula: […]
Score is 0 for GIPRCNT values of 100 or above, 50 for GIPRCNT values of 0, and 100 for GIPRCNT values of -100.
As for `COc1ccc(/C=N\Nc2nc(SCCC(C)C)nc(-c3ccc(OC)cc3)c2C#N)cc1`, the growth is 103% (inactive).
`Cc1ccc(Nc2cc(N)nc(N)n2)cc1Cl`: the growth was 103% (inactive).
Regarding `Nc1ncnc2c1C(c1ccc(Br)cc1)c1sc3c(F)cccc3c1O2` (stereo not given), the growth was 110% (inactive).
Take `COc1cc2c(cc1OCCCN1CCN(CCCOc3cc4c(cc3OC)C(=O)N3CC(F)(F)C[C@H]3C=N4)CC1)N=C[C@@H]1CC(F)(F)CN1C2=O`: the growth is 90.6% (inactive).
Take `CCOC(=O)c1c(NC(=O)c2ccc(Cl)cc2)sc2c(CN(C)C)c(O)ccc12`: the growth is 101% (inactive).
For the compound `CCN(CC)c1ccc(\C=N/N=C(N)/C(N)=N\N=C/c2ccc(N(CC)CC)cc2)cc1`, the growth was 97.7% (inactive).
In the case of `COc1cc2ncnc(Nc3ccc(S(=O)(=O)Nc4cc(C)on4)cc3)c2cc1OCCCN1CCN(c2ccc(F)cc2)CC1`, the growth is 113% (inactive).
With `O=c1c2ccccc2n2cnc3ccc(Cl)c1c32`, the growth was 96.5% (inactive).
Consider `Cc1cc(C)c2c(c1)N(C)c1ncnc(-n3cnc4cc(C)ccc43)c1CC2C` (stereo not given), for which the growth is 16.7% (inactive).
To `CC1(C)COB(OCC(C)(C)COB2OCC(C)(C)CO2)OC1` belongs 113% (inactive); to `CS(=O)(=O)Nc1cc(-c2ccc3ncnc(Nc4ccc5c(cnn5Cc5cccc(F)c5)c4)c3c2)cnc1Cl`, -42% (active).
Take `COC(=O)Nc1nc2ccc(S(=O)c3ccccc3)cc2[nH]1` (stereo not given): the growth was 48.1% (inactive).
Turning to `CCOC(=O)n1cc(-c2nonc2-c2cn(C(=O)OCC)c3ccc(Br)cc23)c2ccccc21`, the growth is 87.5% (inactive).
Consider `CCCn1cc2c(=O)nc3sc(Cc4ccccc4)c(C)n3c2n1`, for which the growth is 93.7% (inactive).
Take `CN(C)CCNC(=O)c1ccc(-c2nc3ccc4[nH]ncc4c3c3c2C2CCC3C2)cc1` (stereo not given): the growth is -5.51% (active).
To `C1CCC([PH+](C2CCCCC2)C2CCCCC2[PH+](C2CCCCC2)C2CCCCC2)CC1.[Au].[CH-]1CCCCC1C1CCCC[N-]1` (stereo not given) belongs -56.6% (active); to `N#Cc1nc(-c2ccc(Cl)cc2)oc1S(=O)(=O)N1CCN(c2ccc(F)cc2)CC1`, 87.9% (inactive); to `C=C1C(=O)O[C@H]2[C@H]1CC/C(Cn1cc(-c3ccccc3)nn1)=C\CC[C@@]1(C)O[C@@H]21`, 6.62% (active).
As to `CCOC(=O)c1nn(-c2ccc(S(N)(=O)=O)cc2)c2nc(C)cc(=O)n12`, the growth is 109% (inactive).
Consider `CCOC(=O)c1ccc(NC(=O)c2nc(-c3cc(OC)c(OC)c(OC)c3)n(-c3ccc(Cl)cc3)n2)cc1`, for which the growth was 85.9% (inactive).
Consider `O=C(c1ccncc1)N1N=C(c2ccc(Cl)cc2)C[C@H]1c1cn(-c2ccccc2)nc1-c1ccccc1`, for which the growth is 110% (inactive).
For the compound `O=C(Nc1nc2ccc(C(=O)N3CCN(/C=C/c4ccccc4)CC3)cc2s1)c1ccc(NCCc2ccccc2)c([N+](=O)[O-])c1`, the growth is 87.6% (inactive).
For the compound `N#Cc1c(-c2ccc(Cl)cc2)nc(NN2C(=O)c3ccccc3C2=O)nc1N1CCOCC1`, the growth was 110% (inactive).
With `NC(N)=NCCCCCNc1noc(Cc2c[nH]c3cc(Br)ccc23)n1`, the growth is 87.7% (inactive).
On to `O=S(=O)(NCCNc1nccc(-c2c(-c3ccc(F)c(O)c3)nc3sccn23)n1)c1ccc(O)cc1`, for which the growth was 19.8% (inactive).
On to `COc1cc2c(cc1OC)C(C)N(S(N)(=O)=O)CC2` (stereo not given), for which the growth was 106% (inactive).
To `CCCCNC(=O)Oc1ccc(/C(=C(/C)Cc2ccc(OC)cc2)c2ccc(OCCN(CC)CC)cc2)cc1` belongs 102% (inactive); to `CC(C)(Sc1cc(C(C)(C)C)c(O)c(C(C)(C)C)c1)Sc1cc(C(C)(C)C)c(OC(=O)CCCC(=O)O)c(C(C)(C)C)c1`, 76% (inactive).
`COc1ccc(/C=C/C(=O)c2cccc(OCCCCOc3cccc(C(=O)/C=C/c4ccc(OC)c(OC)c4)c3)c2)cc1OC`: the growth was 81.2% (inactive).
To `Nc1c(C(=O)Nc2ccccc2C(F)(F)F)sc2nc3c(cc12)CCC3` belongs 102% (inactive); to `CC(C)=CCCC(C)c1ccc(C)c2c1OCN(CCCCCO)C2` (stereo not given), 92.7% (inactive).
Next, `Cc1ccc2c(n1)C(=O)C(Br)=C(C1CCCC1)C2=O`: 112% (inactive).
Take `COc1cc(C2c3cc(OC(C)=O)c(OC)cc3CC3C(=O)OCC32)ccc1OC(C)=O` (stereo not given): the growth is 132% (inactive).
To `COc1ccc2c(c1OC)CO[C@@H]2[C@H]1c2c(cc3c(c2OC)OCO3)CCN1S(=O)(=O)c1cn(C)cn1` belongs 36.3% (inactive); to `Cc1ccc(C[P+](c2ccccc2)(c2ccccc2)c2ccccc2)cc1`, -4.59% (active); to `CCn1cc(C(=O)NNC(=S)Nc2ccc(C)cc2)c(=O)c2ccc(C)nc21`, 104% (inactive).
Take `CCOC(=O)C(=O)C(C(=O)OCC)c1ccccc1` (stereo not given): the growth was 101% (inactive).
For `O=C(Nc1nc2cc(C(=O)N3CCN(C(c4ccccc4)c4ccccc4)CC3)ccc2o1)c1ccc(NC2CCCCC2)c([N+](=O)[O-])c1`, the growth is 90.8% (inactive).
For the compound `O=C1/C(=C/c2ccccc2O)CC/C1=C\c1ccccc1O`, the growth was 105% (inactive).
With `CC1=NC2=Nn3c(c4cnn(-c5ccccc5)c4n/c3=N\N)NN2C(c2ccccc2)=C1`, the growth is 101% (inactive).
